Publication PMC5540273 (PLoS ONE, 2017)
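Also: kd values determined as follow-up on hits from a single-replicate KINOMEscan panel screen.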

The compounds below were run on TNNI3K.
With COc1ccc(Nc2nccc(N3CCC(NS(=O)(=O)c4ccc(NC(C)=O)cc4)C3)n2)cc1 (stereo not shown) [GSK1379729] the Kd was over 10000 nM.
Nc1nc(-c2ccccc2F)c(-c2ccnc3ccccc23)s1 [GW560459] showed a Kd of over 10000 nM.
Nc1ncnc2c1ncn2-c1cccc(F)c1 [SKF-97560] was tested, and the Kd was over 10000 nM.

These compounds were tested on TYK2(JH1domain-catalytic).
With COc1ccc(Nc2nccc(N3CCC(NS(=O)(=O)c4ccc(NC(C)=O)cc4)C3)n2)cc1 (stereo not shown) [GSK1379729] the Kd was 86 nM.
Compound COc1cc(Nc2nccc(N3CCC(NC(=O)C4COc5ccccc5O4)C3)n2)cc(OC)c1OC (stereo not shown) [GSK1379761] has a Kd of 1500 nM.
For COc1cccc(-n2cnc3c(N)ncnc32)c1 [SKF-97416], the Kd was over 10000 nM.

The compounds below were run on T1, VPS34.
T1 construct: gene PIK3C3
Cc1ccccc1COc1cc(-n2cnc3cc(Cl)ccc32)sc1C(N)=O [GW813349] showed a Kd of over 10000 nM.
With O=c1cc(N2CCOCC2)nc2n(Cc3ccc(F)c(Cl)c3)ccn12 [GSK2297099] the Kd was 15 nM.
Compound Cc1nn2c(=O)cc(N3CCOCC3)nc2n1Cc1cccc(Cl)c1Cl [GSK2342769] has a Kd of 0.43 nM.
COc1ccc(Nc2nccc(N3CCC(NS(=O)(=O)c4ccc(NC(C)=O)cc4)C3)n2)cc1 (stereo not shown) [GSK1379729] showed a Kd of 97 nM.
